The target in one assay is pT7_6His-AlfaTag-HOXD13 (human, UniProt P35453 263-343). In words: PADIT-seq. Particulars: dsDNA, one strand shown.
In another assay the target is pT7_6His-AlfaTag-ZIF268 (human, UniProt P18146 335-423). Briefly: PADIT-seq. The note with it: dsDNA, one strand shown.

Chain of pT7_6His-AlfaTag-HOXD13 (P35453 263-343): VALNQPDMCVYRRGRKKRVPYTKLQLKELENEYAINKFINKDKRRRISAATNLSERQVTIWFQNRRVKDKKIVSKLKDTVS

“CTCGAGGATATCAAGATCTGGCCTCGGCATTTTACGCGGAACCTCTAGCTAGCCGACTCACTATAGGGATAATCGCCCTGAGCAAAGACC”: the binding signal with pT7_6His-AlfaTag-HOXD13 is 2.16 ± 0.0812 log2FC. On the same count and under the same terms, as for “CTCGAGGATATCAAGATCTGGCCTCGGCAAGCTAAAAGGAACCTCTAGCTAGCCGACTCACTATAGGGATAATCGCCCTGAGCAAAGACC”, the figure is -0.784 ± 0.107 log2FC; as for “CTCGAGGATATCAAGATCTGGCCTCGGCTACGTAAAAGGAACCTCTAGCTAGCCGACTCACTATAGGGATAATCGCCCTGAGCAAAGACC”, 0.743 ± 0.0961 log2FC; as for “CTCGAGGATATCAAGATCTGGCCTCGGCCTTTTATTCGGAACCTCTAGCTAGCCGACTCACTATAGGGATAATCGCCCTGAGCAAAGACC”, 1.67 ± 0.077 log2FC.

Turning to “CTCGAGGATATCAAGATCTGGCCTCGGCGTTTTACTGGGAACCTCTAGCTAGCCGACTCACTATAGGGATAATCGCCCTGAGCAAAGACC”, the binding signal with pT7_6His-AlfaTag-HOXD13 worked out at 2.76 ± 0.0911 log2FC.

For “CTCGAGGATATCAAGATCTGGCCTCGGCATTTTAGACGGAACCTCTAGCTAGCCGACTCACTATAGGGATAATCGCCCTGAGCAAAGACC”, the binding signal with pT7_6His-AlfaTag-HOXD13 was -0.141 ± 0.116 log2FC. The sequence “CTCGAGGATATCAAGATCTGGCCTCGGCCCCGTAAAAGGAACCTCTAGCTAGCCGACTCACTATAGGGATAATCGCCCTGAGCAAAGACC” came in with a binding signal in the assay with pT7_6His-AlfaTag-HOXD13 of 2.52 ± 0.0899 log2FC. In the assay with pT7_6His-AlfaTag-HOXD13, “CTCGAGGATATCAAGATCTGGCCTCGGCGTTTTAGTAGGAACCTCTAGCTAGCCGACTCACTATAGGGATAATCGCCCTGAGCAAAGACC” showed a binding signal of 1.61 ± 0.098 log2FC.

In the case of “CTCGAGGATATCAAGATCTGGCCTCGGCGGAATAAAAGGAACCTCTAGCTAGCCGACTCACTATAGGGATAATCGCCCTGAGCAAAGACC”, in the assay with pT7_6His-AlfaTag-HOXD13, the binding signal was 0.87 ± 0.0838 log2FC. The same measure, in the same setting: as for “CTCGAGGATATCAAGATCTGGCCTCGGCCTTTTAGGTGGAACCTCTAGCTAGCCGACTCACTATAGGGATAATCGCCCTGAGCAAAGACC”, the figure is 0.366 ± 0.0957 log2FC.

As for “CTCGAGGATATCAAGATCTGGCCTCGGCGTTTTACGTGGAACCTCTAGCTAGCCGACTCACTATAGGGATAATCGCCCTGAGCAAAGACC”, the binding signal in the assay with pT7_6His-AlfaTag-HOXD13 turned out to be 2.36 ± 0.0852 log2FC. For the sequence “CTCGAGGATATCAAGATCTGGCCTCGGCCGCGTGCGCGGAACCTCTAGCTAGCCGACTCACTATAGGGATAATCGCCCTGAGCAAAGACC”, the binding signal with pT7_6His-AlfaTag-HOXD13 was -0.99 ± 0.127 log2FC.

The sequence “CTCGAGGATATCAAGATCTGGCCTCGGCTTTTTACCCGGAACCTCTAGCTAGCCGACTCACTATAGGGATAATCGCCCTGAGCAAAGACC” displayed a binding signal with pT7_6His-AlfaTag-HOXD13 of -0.11 ± 0.103 log2FC. The same measure, in the same setting: as for “CTCGAGGATATCAAGATCTGGCCTCGGCCGCCCAATTGGAACCTCTAGCTAGCCGACTCACTATAGGGATAATCGCCCTGAGCAAAGACC”, the figure is -0.555 ± 0.114 log2FC; as for “CTCGAGGATATCAAGATCTGGCCTCGGCTACCTAAAAGGAACCTCTAGCTAGCCGACTCACTATAGGGATAATCGCCCTGAGCAAAGACC”, -0.459 ± 0.127 log2FC. Still for that read-out and setting: the value for “CTCGAGGATATCAAGATCTGGCCTCGGCTTTGTAAAAGGAACCTCTAGCTAGCCGACTCACTATAGGGATAATCGCCCTGAGCAAAGACC” was 1.2 ± 0.0832 log2FC.

In the assay with pT7_6His-AlfaTag-HOXD13, “CTCGAGGATATCAAGATCTGGCCTCGGCATTTTAGTCGGAACCTCTAGCTAGCCGACTCACTATAGGGATAATCGCCCTGAGCAAAGACC” came in with a binding signal of -0.427 ± 0.127 log2FC.

With “CTCGAGGATATCAAGATCTGGCCTCGGCCTTTTAGGCGGAACCTCTAGCTAGCCGACTCACTATAGGGATAATCGCCCTGAGCAAAGACC”, the binding signal in the assay with pT7_6His-AlfaTag-HOXD13 is -0.31 ± 0.108 log2FC. The sequence “CTCGAGGATATCAAGATCTGGCCTCGGCTGTCCACGCGGAACCTCTAGCTAGCCGACTCACTATAGGGATAATCGCCCTGAGCAAAGACC” came in with a binding signal in the assay with pT7_6His-AlfaTag-HOXD13 of -0.737 ± 0.124 log2FC. “CTCGAGGATATCAAGATCTGGCCTCGGCTTGTGGGCGGGAACCTCTAGCTAGCCGACTCACTATAGGGATAATCGCCCTGAGCAAAGACC”: the binding signal in the assay with pT7_6His-AlfaTag-HOXD13 is -0.943 ± 0.108 log2FC; in the assay with pT7_6His-AlfaTag-ZIF268, 2.19 ± 0.0788 log2FC. In the same order, the values of “CTCGAGGATATCAAGATCTGGCCTCGGCCCTTTAAAAGGAACCTCTAGCTAGCCGACTCACTATAGGGATAATCGCCCTGAGCAAAGACC” are 2.14 ± 0.0827 log2FC and 0.0924 ± 0.0888 log2FC.

In the case of “CTCGAGGATATCAAGATCTGGCCTCGGCTTTTTAGAGGGAACCTCTAGCTAGCCGACTCACTATAGGGATAATCGCCCTGAGCAAAGACC”, the results for the binding signal with pT7_6His-AlfaTag-HOXD13 and with pT7_6His-AlfaTag-ZIF268 were 1.39 ± 0.106 log2FC and 0.141 ± 0.108 log2FC, respectively. As for “CTCGAGGATATCAAGATCTGGCCTCGGCGTCGTAAAAGGAACCTCTAGCTAGCCGACTCACTATAGGGATAATCGCCCTGAGCAAAGACC”, in the assay with pT7_6His-AlfaTag-HOXD13, the binding signal was found to be 2.57 ± 0.0709 log2FC.

For the sequence “CTCGAGGATATCAAGATCTGGCCTCGGCCCCCTAAAAGGAACCTCTAGCTAGCCGACTCACTATAGGGATAATCGCCCTGAGCAAAGACC”, the binding signal with pT7_6His-AlfaTag-HOXD13 is 0.578 ± 0.0983 log2FC; with pT7_6His-AlfaTag-ZIF268, 0.267 ± 0.0922 log2FC. “CTCGAGGATATCAAGATCTGGCCTCGGCGCTTGGGCGGGAACCTCTAGCTAGCCGACTCACTATAGGGATAATCGCCCTGAGCAAAGACC”: the binding signal was -0.995 ± 0.12 log2FC in the assay with pT7_6His-AlfaTag-HOXD13 and 0.158 ± 0.0966 log2FC with pT7_6His-AlfaTag-ZIF268.

Consider “CTCGAGGATATCAAGATCTGGCCTCGGCCGCCCACTGGGAACCTCTAGCTAGCCGACTCACTATAGGGATAATCGCCCTGAGCAAAGACC”, for which the values for the binding signal in the assay with pT7_6His-AlfaTag-HOXD13 and with pT7_6His-AlfaTag-ZIF268 were -0.571 ± 0.123 log2FC and 0.278 ± 0.104 log2FC, respectively.
